In PubChem BioAssay (EPA / NIEHS) one finds AC50 and outcome data, which are given here for 17 compounds.

Experiment [1] deals with SERPINA7 (gene 6906). Put plainly: CCTE_GLTED_hTBG: CCTE's human Thyroxine-binding Globulin (TBG) Inhibition Assay, Great Lakes Toxicology and Ecology Division (GLTED) Lab (AID 2284343; active = hit-call score of the fitted dose curve at least 0.9, where 1 is the maximum;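 also: active chemicals lower fluorescence versus DMSO baseline by displacing probe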). The procedure, abridged:
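Human TBG incubated 2 h with test chemical; displacement of ANSA probe read by fluorescence, 380 nm excitation/475 nm emission. Loss of signal relative to DMSO.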

Experiment [2] can be described thus: CCTE_Deisenroth_H295R-HTRF_384WELL_ESTRADIOL: CCTE's H295R-HTRF Assay Evaluation of Estradiol Concentration, Deisenroth Lab (AID 2284361). The conditions noted are these: actives raise or lower the signal. The procedure, abridged:
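H295R cells exposed 48 h to chemicals at 0.001 - 100 uM final (nine points, triplicate); estradiol in conditioned medium measured by HTRF immunoassay, fitted bidirectionally versus DMSO. Viability by CellTiter-Glo on same plates.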

A short description of experiment [3]: CCTE_Deisenroth_H295R-HTRF_384WELL_TESTOSTERONE: CCTE's H295R-HTRF Assay Evaluation of Testosterone Concentration, Deisenroth Lab (AID 2284373). The following applies: actives raise or lower the signal. The method in brief: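 Testosterone secreted into medium was quantified by direct HTRF immunoassay after a 48 h treatment of H295R adrenocortical cells (nine concentrations, 0.001–100 uM final). Gain or loss fitted relative to DMSO; CellTiter-Glo viability read on same plates.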

Experiment [4] in a line: CCTE_Deisenroth_H295R-HTRF_384WELL_CTOX: Cytotoxicity Assessment in CCTE's H295R-HTRF Assay, Deisenroth Lab (AID 2284380; active = hit-call score of the fitted dose curve at least 0.9, where 1 is the maximum). The method in brief:
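H295R adrenocortical carcinoma cells plated 24 h, then exposed 48 h to nine-point series 0.001–100 uM final, triplicate, n=5. ATP measured by CellTiter-Glo 2.0 luminescence on same plates after medium collection; loss versus DMSO.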

Experiment [5] can be described thus: CCTE_Mundy_HCI_iCellGluta_NOG_NeuriteCount: CCTE's Neurite Outgrowth Assay in iCellGluta cells for Neurite Count, Mundy Lab (AID 2284342; active = hit-call score of the fitted dose curve at least 0.9, where 1 is the maximum;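 also: chemical exposure about 48 hours starting 2 hours after plating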).
Experiment [6] has as its system TTR (gene 7276). Put plainly: CCTE_GLTED_hTTR_0.125uM: CCTE's human Transthyretin (hTTR) Inhibition Assay, with 0.125uM TTR, Great Lakes Toxicology and Ecology Division (GLTED) Lab (AID 2284431).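 Also: hits lower the fluorescence signal relative to DMSO baseline.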 The method in brief: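 Cell-free displacement of ANSA probe from 0.125uM TTR after 2 h incubation with chemical. Fluorescence read at 380 nm excitation/475 nm emission; loss of signal relative to DMSO indicates T4-site displacement.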

The subject of experiment [7] is SRY-box transcription factor 2 (SOX2) Protein Expression, Deisenroth Lab, SOX2 (gene 6657). Kind of experiment: CCTE_Deisenroth_DEVTOX-GLR_legacy_Sox2: (Legacy) CCTE's DevTox GLR-Endo Assay Evaluation of SRY-box transcription factor 2 (SOX2) Protein Expression, Deisenroth Lab (AID 2284346). The method in brief: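 RUES2-GLR human pluripotent cells were differentiated for 48 h with two chemical doses 24 h apart, over 1 nM-200 uM. Sox2+ cells were those above 5x BMAD of the endoderm-control median; percent Sox2+ minus the 0.2% DMSO median was used, from n=4 replicates.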

The subject of experiment [8] is SRY-box transcription factor 17 (SOX17) Protein Expression, Deisenroth Lab, SOX17 (gene 64321). Kind of experiment: CCTE_Deisenroth_DEVTOX-GLR_Endo_SOX17: CCTE's DevTox GLR-Endo Assay Evaluation of SRY-box transcription factor 17 (SOX17) Protein Expression, Deisenroth Lab (AID 2284413). The method in brief: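 RUES2-GLR human pluripotent cells were differentiated toward endoderm for 48 h and received two compound doses 24 h apart (1 nM - 200 uM, 10 points). High-content imaging of fixed cells gave the percent SOX17+ cells per cell count, expressed as percent change versus 0.2% DMSO.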

The test system of experiment [9] is Brachyury (BRA) Protein Expression, TBXT (gene 6862). Put plainly: CCTE_Deisenroth_DEVTOX-GLR_Endo_BRA: CCTE's DevTox GLR-Endo Assay Evaluation of Brachyury (BRA) Protein Expression, Deisenroth Lab (AID 2284417). The procedure, abridged:
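RUES2-GLR human pluripotent cells, seeded 24 h, then differentiated 48 h in defined media with two chemical exposures 24 h apart (10-point series, 1 nM - 200 uM). Fixed, nuclear-stained, imaged; endpoint is percent BRA+ cells minus 0.2% DMSO control.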

Experiment [10] is described as follows: CCTE_Deisenroth_DEVTOX-GLR_Endo_CellCount: Viability Assessment in CCTE's DevTox GLR-Endo Assay, Deisenroth Lab (AID 2284420). The procedure, abridged: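 RUES2-GLR pluripotent cells seeded 24 h, then differentiated 48 h in defined media with two chemical exposures 24 h apart. Nuclei counted by high-content imaging; 10-point 1 nM–200 uM series; percent change versus 0.2% DMSO.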

The subject of experiment [11] is SRY-box transcription factor 2 (SOX2) Protein Expression, Deisenroth Lab, SOX2 (gene 6657). Kind of experiment: CCTE_Deisenroth_DEVTOX-GLR_Pluri_SOX2: CCTE's DevTox GLR-Pluri Assay Evaluation of SRY-box transcription factor 2 (SOX2) Protein Expression, Deisenroth Lab (AID 2284428). The method in brief: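 RUES2-GLR human pluripotent cells, two exposures 24 h apart over 48 h differentiation; 10-point series 1 nM - 200 uM. High-content imaging gives SOX2+ cells divided by cell count, reported as percent change versus 0.2% DMSO.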

In experiment [12] the test system is Brachyury (BRA) Protein Expression, Deisenroth Lab, TBXT (gene 6862). Kind of experiment: CCTE_Deisenroth_DEVTOX-GLR_Pluri_BRA: CCTE's DevTox GLR-Pluri Assay Evaluation of Brachyury (BRA) Protein Expression, Deisenroth Lab (AID 2284429; active = hit-call score of the fitted dose curve at least 0.9, where 1 is the maximum). The procedure, abridged: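 RUES2-GLR human pluripotent cells differentiated 48 hours with two chemical exposures 24 hours apart, 10-point series 1 nM–200 uM. Fixed, nuclear-stained, imaged; endpoint is percent BRA+ cells minus 0.2% DMSO control.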

A short description of experiment [13]: CCTE_Deisenroth_DEVTOX-GLR_Pluri_CellCount: Viability Assessment in CCTE's DevTox GLR-Pluri Assay Evaluation of Total Cell Counts, Deisenroth Lab (AID 2284430). The method in brief:
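RUES2-GLR human pluripotent cells, seeded 24 h, then differentiated 48 h with two chemical exposures 24 h apart; 10-point series 1 nM - 200 uM. Fixed, nuclear-stained, imaged (5 fields/well); nuclei count as % change vs 0.2% DMSO.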

Inconclusive results are not listed. Calls of active or inactive are those of the source. The calls were made as follows, unless noted: active = hit-call score of the fitted dose curve at least 0.9, where 1 is the maximum; inactive = score below 0.9.

Consider `OC(c1ccc(Cl)cc1)(c1cncnc1)c1ccccc1Cl` (stereo unspecified), for which the AC50 in experiment [1] is 36.5 µM (active). For the same compound, the call in experiment [2], in [3] and in experiment [4] was inactive.
Turning to `C=CCC1=C(C)C(OC(=O)C2C(C=C(C)C)C2(C)C)CC1=O` (stereo unspecified), in experiment [5], the compound was classed as inactive.
Regarding `COC(=O)C(C)Oc1ccc(Oc2ccc(Cl)cc2Cl)cc1` (stereo unspecified), the AC50 in experiment [6] is 1.12 µM (active).
Take `COP(N)(=O)SC` (stereo unspecified): the compound was called inactive in experiment [5].
On to `CC(C)(C)c1ccc(CSc2cnn(C(C)(C)C)c(=O)c2Cl)cc1`, for which, in experiment [5], the AC50 is 374 nM (active).
In the case of `CCCCOC(=O)c1ccccc1C(=O)OCCCC`, the call in experiment [5] was inactive. The AC50 in experiment [1] was 11.4 µM (active).
Consider `CCON=C(CC)C1=C(O)CC(c2c(C)cc(C)cc2C)CC1=O` (stereo unspecified), for which the AC50 in [6] was 9.92 µM (active).
`CCNc1nc(Cl)nc(NC(C)C)n1`: in experiment [2], the AC50 was 9.8 µM (active). For the same compound, the compound was called inactive in experiment [3] and in experiment [4].
Take `CN(C)C(=S)SSC(=S)N(C)C`: the AC50 in experiment [5] is 44.7 nM (active).
For the compound `O=C(O)COc1nc(Cl)c(Cl)cc1Cl`, the AC50 in experiment [6] was 6.69 µM (active).
As for `CCOC(=O)CC(SP(=S)(OC)OC)C(=O)OCC` (stereo unspecified), the outcome in experiment [5] was inactive.
Turning to `CCCCNC(=O)n1c(NC(=O)OC)nc2ccccc21`, the compound was classed as inactive in experiment [5], in experiment [2] and in [3]. Besides, the AC50 in experiment [4] is 5.92 µM (active).
For `N#Cc1nn(-c2c(Cl)cc(C(F)(F)F)cc2Cl)c(N)c1S(=O)C(F)(F)F` (stereo unspecified), in experiment [5], the compound was classed as inactive. Also, the AC50 in experiment [1] is 24.6 µM (active).
As to `Fc1ccc(Oc2ccnc3cc(Cl)cc(Cl)c23)cc1`, the AC50 in experiment [1] was 8.16 µM (active); in experiment [6] it was 2.74 µM (active).
`Cc1cc(Cl)ccc1OCC(=O)O`: the concentration at half-maximal activity (AC50) in experiment [1] is 59.6 µM (active); in experiment [6], 22.1 µM (active).
Take `C=CC1(C)OC(=O)N(c2cc(Cl)cc(Cl)c2)C1=O` (stereo unspecified): in [5], the outcome was inactive. Moreover, the AC50 in experiment [6] was 1.68 µM (active).
Take `COC(=O)c1ccccc1C(=O)OC`: the result in [7], in experiment [8], in experiment [9], in experiment [10], in experiment [11] and in experiment [12] was inactive. In [13], the compound was classed as inactive.
